# Measurements taken from PubChem BioAssay (NCATS).
# Several values for one entry are separate records, joined by “and”; a condition that tells them apart may be missing. Equal values may be shown once. Results filed as inconclusive are left out. A call without a number means that no potency is given here. Some compounds were tested as several samples or in several runs, with calls that do not always agree. Activity calls are given as the source filed them. Unless noted, calls follow the shape of the dose curve; as a rule, active = well fitted curve in the direction sought with a large enough effect; inconclusive = small, poorly fitted or top-dose-only effect, or another doubt; inactive = no such curve, though single readings can be large; an effect the other way counts as inactive or inconclusive. Residues, ends and D or L forms follow the SMILES beside them. *: point of attachment. Cbz = O=C(OCc1ccccc1)*
# Columns and labels:
# [1] = P-glycoprotein substrates identified in KB-3-1 adenocarcinoma cell line, qHTS therapeutic library screen (AID 1346986); details: KB-3-1 parental cells viability, CellTiter-Glo, 72 h; series mostly up to 44.5 µM; also: nearly all actives have a fitted effect of over 60% in size;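 also: potency is read from the fitted curve at half-maximal effect; potency is for cytotoxicity meaning loss of cell viability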
# Method in brief: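 Compounds were tested in dose-response against KB-3-1 and KB-8-5-11 cells at 37 degree C for 72 h, and viability was measured by luminescence. AC50 values came from curve fitting with class-based activity calls.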
# [2] = P-glycoprotein substrates identified in KB-8-5-11 adenocarcinoma cell line, qHTS therapeutic library screen (AID 1346987); details: KB-8-5-11 (P-gp overexpressing) viability, CellTiter-Glo, 72 h; series mostly up to 44.5 µM; also: nearly all actives have a fitted effect of over 65% in size; also: potency is read from the fitted curve at half-maximal effect
# Method in brief: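 P-gp-mediated resistance screen: KB-8-5-11 cells treated 72 h with compounds in dose-response. CellTiter-Glo viability.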
# [3] = qHTS of pediatric cancer cell lines to identify multiple opportunities for drug repurposing: Primary screen for TC32 cells (AID 1347089); details: TC32 Ewing sarcoma viability, CellTiter-Glo luminescence, 48 h; series mostly up to 45.8 µM; also: nearly all actives have a fitted effect of over 60% in size; also: potency is read from the fitted curve at half-maximal effect
# Method in brief: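 qHTS, TC32, 48 h drug treatment, CellTiter-Glo luminescence as a proxy for metabolically active cells; primary top concentration 46 µM (MIPE 11-pt, NPC 8-pt); confirmatory 11-pt.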
# [4] = NS1 protein of Zika virus - qHTS assay to identify small molecule inhibitors in human HEK 293 cells (AID 1347053); details: HEK293 ZIKV MR766 infection, NS1 TR-FRET, 24 h; series mostly up to 46.1 µM; also: nearly all actives have a fitted effect of over 55% in size; also: potency is read from the fitted curve at half-maximal effect
# Method in brief: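 HEK 293 cells pretreated with compound for 1 h, then infected with ZIKV MR766 (MOI 0.5) for 24 h at 37 C. NS1 detected by TR-FRET with two anti-NS1 antibodies; normalized to uninfected (0%) and infected (100%) wells.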
# [5] = qHTS of pediatric cancer cell lines to identify multiple opportunities for drug repurposing: Primary screen for DAOY cells (AID 1347090); details: DAOY medulloblastoma viability, CellTiter-Glo luminescence, 48 h; series mostly up to 46 µM; also: nearly all actives have a fitted effect of over 55% in size; also: potency is read from the fitted curve at half-maximal effect
# Method in brief: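 Viability measured as metabolically active cells via CellTiter-Glo luminescence following 48 hours of compound exposure, 11-point dilutions in confirmatory testing. 500-1,000 cells/well plated 5 hours before dosing; controls were DMSO and 2.3 µM bortezomib.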
# [6] = Natriuretic polypeptide receptor (hNpr1) antagonism - Pilot counterscreen GloSensor control cell line (AID 1347045; calls by dose curve); details: HEK293 cGMP GloSensor cells, SNP-stimulated luminescence, 20 min; series mostly up to 38.3 µM
# Method in brief: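 This counterscreen uses HEK293 cells expressing the GIP/pGS-40F cGMP biosensor. Compound-treated cells are challenged with 50 uM sodium nitroprusside, and the luciferase signal is compared before and after stimulation.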
# [7] = target: Atrial natriuretic peptide receptor 1 (Homo sapiens) (UniProt P16066); assay: Natriuretic polypeptide receptor (hNpr1) antagonism - Pilot screen (AID 1347049; calls by dose curve;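 also: agonist-evoked cGMP luminescence read 20 min after hNppA addition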); details: hNpr1 cells, antagonist mode cGMP read-out; series mostly up to 57.5 µM
# Atrial natriuretic peptide receptor 1 (Homo sapiens), sequence (P16066 whole entry, looked up): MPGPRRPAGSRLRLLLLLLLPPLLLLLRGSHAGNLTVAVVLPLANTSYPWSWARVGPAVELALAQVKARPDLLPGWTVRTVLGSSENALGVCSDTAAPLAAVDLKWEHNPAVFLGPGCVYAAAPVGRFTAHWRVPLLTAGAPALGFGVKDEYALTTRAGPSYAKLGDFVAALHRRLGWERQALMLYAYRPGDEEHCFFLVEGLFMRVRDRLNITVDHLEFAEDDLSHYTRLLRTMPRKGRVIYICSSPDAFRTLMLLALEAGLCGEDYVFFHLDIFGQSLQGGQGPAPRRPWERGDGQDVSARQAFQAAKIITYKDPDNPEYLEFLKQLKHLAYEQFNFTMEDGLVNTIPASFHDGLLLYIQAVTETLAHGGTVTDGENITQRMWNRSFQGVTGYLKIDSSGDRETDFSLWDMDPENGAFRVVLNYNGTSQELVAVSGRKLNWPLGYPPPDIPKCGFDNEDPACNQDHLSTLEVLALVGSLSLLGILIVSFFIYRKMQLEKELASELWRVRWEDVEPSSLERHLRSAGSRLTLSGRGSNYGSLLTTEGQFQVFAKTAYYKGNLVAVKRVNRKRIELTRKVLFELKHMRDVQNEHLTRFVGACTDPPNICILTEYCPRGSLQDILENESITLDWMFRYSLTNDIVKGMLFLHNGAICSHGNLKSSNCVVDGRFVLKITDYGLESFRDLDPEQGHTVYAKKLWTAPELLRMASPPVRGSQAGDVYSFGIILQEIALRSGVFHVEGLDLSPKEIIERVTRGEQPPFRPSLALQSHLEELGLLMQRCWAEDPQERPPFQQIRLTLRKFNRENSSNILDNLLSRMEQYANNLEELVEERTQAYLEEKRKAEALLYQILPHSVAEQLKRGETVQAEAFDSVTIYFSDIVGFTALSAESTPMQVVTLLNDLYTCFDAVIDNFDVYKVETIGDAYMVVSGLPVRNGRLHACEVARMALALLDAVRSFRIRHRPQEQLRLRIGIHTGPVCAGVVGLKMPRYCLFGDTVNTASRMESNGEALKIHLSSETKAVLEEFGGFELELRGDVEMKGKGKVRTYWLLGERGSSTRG
# Method in brief: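 HEK293 cells expressing hNpr1 and GloSensor cGMP luciferase, 1500/well, loaded with 2% GloSensor reagent 2 h, compound 30 min at room temperature; luminescence read before and 20 min after 0.1 nM hNppA stimulation.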
# [8] = target: Atrial natriuretic peptide receptor 2 (Homo sapiens) (UniProt P20594); assay: Natriuretic polypeptide receptor (hNpr2) antagonism - Pilot subtype selectivity assay (AID 1347050; calls by dose curve); details: NPR2-expressing cells, cGMP antagonist-mode read-out; series mostly up to 38.3 µM
# Atrial natriuretic peptide receptor 2 (Homo sapiens), sequence (P20594 whole entry, looked up): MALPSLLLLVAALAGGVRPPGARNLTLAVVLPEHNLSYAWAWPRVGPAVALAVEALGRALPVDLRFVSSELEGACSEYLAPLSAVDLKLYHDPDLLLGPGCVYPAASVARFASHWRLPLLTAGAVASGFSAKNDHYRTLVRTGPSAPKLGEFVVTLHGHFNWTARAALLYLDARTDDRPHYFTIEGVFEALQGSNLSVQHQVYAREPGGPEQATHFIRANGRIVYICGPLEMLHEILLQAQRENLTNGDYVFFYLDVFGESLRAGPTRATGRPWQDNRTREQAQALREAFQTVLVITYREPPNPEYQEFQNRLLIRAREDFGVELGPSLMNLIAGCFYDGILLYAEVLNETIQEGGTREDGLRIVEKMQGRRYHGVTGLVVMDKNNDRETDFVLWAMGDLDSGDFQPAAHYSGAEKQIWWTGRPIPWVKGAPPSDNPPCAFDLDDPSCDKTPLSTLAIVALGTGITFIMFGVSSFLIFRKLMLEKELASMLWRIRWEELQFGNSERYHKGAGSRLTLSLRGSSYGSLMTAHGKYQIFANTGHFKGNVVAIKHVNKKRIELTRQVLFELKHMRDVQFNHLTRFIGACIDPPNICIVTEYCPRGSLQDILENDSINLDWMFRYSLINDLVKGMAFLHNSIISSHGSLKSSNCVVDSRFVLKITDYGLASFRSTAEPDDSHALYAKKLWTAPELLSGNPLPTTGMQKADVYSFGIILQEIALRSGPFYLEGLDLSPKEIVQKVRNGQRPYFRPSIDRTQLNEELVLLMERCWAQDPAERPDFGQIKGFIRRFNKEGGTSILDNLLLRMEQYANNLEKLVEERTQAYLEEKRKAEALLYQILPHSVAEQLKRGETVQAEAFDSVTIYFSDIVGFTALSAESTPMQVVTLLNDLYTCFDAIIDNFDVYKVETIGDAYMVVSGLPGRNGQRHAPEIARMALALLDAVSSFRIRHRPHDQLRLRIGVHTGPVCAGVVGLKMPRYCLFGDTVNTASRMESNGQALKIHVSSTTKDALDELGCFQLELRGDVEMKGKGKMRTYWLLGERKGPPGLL
# Method in brief: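 HEK293 cells expressing hNpr2 and a GloSensor cGMP luciferase sensor, 1500/well, preloaded 2 h with 2% GloSensor reagent, compound 30 min, then 1 nM hNppC for 20 min. Antagonism from luminescence after versus baseline pre-read; LOPAC in 1:5 titrations.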
# [9] = target: Parathyroid hormone/parathyroid hormone-related peptide receptor (Homo sapiens) (UniProt Q03431); assay: qHTS for PTHR1 Agonists: Optimization Screen against the NCGC LOPAC library (AID 1347079); details: HEK293 GP2 PTHR1 GloSensor cAMP luminescence, 1 h; series mostly up to 57.1 µM;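 also: GloSensor cAMP luminescence in HEK-293 GP2 cells expressing human PTHR1 with IBMX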
# Parathyroid hormone/parathyroid hormone-related peptide receptor (Homo sapiens), sequence (Q03431 whole entry, looked up): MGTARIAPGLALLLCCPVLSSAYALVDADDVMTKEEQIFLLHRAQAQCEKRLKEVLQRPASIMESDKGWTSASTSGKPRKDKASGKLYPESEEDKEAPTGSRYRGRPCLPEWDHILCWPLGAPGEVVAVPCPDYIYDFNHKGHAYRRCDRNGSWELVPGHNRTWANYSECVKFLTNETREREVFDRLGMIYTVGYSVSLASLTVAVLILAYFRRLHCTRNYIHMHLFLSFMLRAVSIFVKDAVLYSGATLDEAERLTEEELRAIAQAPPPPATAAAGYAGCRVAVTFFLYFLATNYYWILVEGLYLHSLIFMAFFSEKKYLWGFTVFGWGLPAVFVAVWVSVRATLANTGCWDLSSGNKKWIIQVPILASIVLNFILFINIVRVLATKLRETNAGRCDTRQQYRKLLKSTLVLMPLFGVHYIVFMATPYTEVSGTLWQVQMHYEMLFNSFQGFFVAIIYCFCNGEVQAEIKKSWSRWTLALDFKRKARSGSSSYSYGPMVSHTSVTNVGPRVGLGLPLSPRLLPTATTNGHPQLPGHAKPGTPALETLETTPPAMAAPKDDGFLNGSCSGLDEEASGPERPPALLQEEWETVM
# Method in brief: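 Compounds were tested across a qHTS titration. PTHR1-expressing GP2 cells report cAMP rises via GloSensor luminescence after 1 hr compound exposure at 37C with IBMX present.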
smiles,measurement,setting,value
Nc1ccc(C(=O)Nc2cccc(-c3nc(N4CCOCC4)c4oc5ncccc5c4n3)c2)cn1,Potency,[1],inactive and 13 µM (active)
same,Potency,[2],inactive and 9.2 µM (active)
same,Potency,[3],inactive
OCc1ccccc1O[C@@H]1O[C@H](CO)[C@H](O)[C@H](O)[C@H]1O,Potency,[1],inactive
same,Potency,[2],inactive
same,Potency,[4],inactive
same,Potency,[3],inactive
same,Potency,[5],inactive
CC1(C)O[C@@H]2C[C@H]3[C@@H]4CCC5=CC(=O)C=C[C@]5(C)[C@@H]4[C@@H](O)C[C@]3(C)[C@]2(C(=O)CO)O1,Potency,[1],inactive
same,Potency,[2],inactive
same,Potency,[4],inactive
same,Potency,[5],inactive
CCC(C=C[C@@H]1OC(=O)C=C[C@H]1C)=C[C@H](C)CC=CC(C)=C[C@@H](C)C(=O)[C@@H](C)[C@H](O)[C@@H](C)CC(C)=CC(=O)O,Potency,[2],0.196 µM (active)
same,Potency,[4],124 nM (active)
same,Potency,[5],78.2 nM (active)
OCCNC1CCCc2c1[nH]c1ccc(-c3ccccc3)cc21 (stereo not given),Potency,[2],6.51 µM (active)
same,Potency,[4],20900 nM (active)
C=C(C)[C@@H]1CC[C@]2(C(=O)O)CC[C@]3(C)[C@H](CC[C@@H]4[C@@]5(C)CC[C@H](O)C(C)(C)[C@@H]5CC[C@]43C)[C@@H]12,Potency,[2],inactive
same,Potency,[4],inactive
same,Potency,[3],inactive
same,Potency,[5],inactive
NC(=O)Nc1cc(-c2ccc(CN3CCOCC3)cc2)sc1C(N)=O,Potency,[2],1.48 µM (active)
C[C@@H](Oc1ccc2[nH]nc(C=Cc3cnn(CCO)c3)c2c1)c1c(Cl)cncc1Cl,Potency,[2],0.332 µM (active)
same,Potency,[3],18600 nM (active)
Cc1cnc(NC(=O)Nc2cc(Br)c(C)cc2OC[C@@H]2CNCCO2)cn1,Potency,[4],6620 nM (active)
CCc1ccc(C(=O)Nc2cc(CN3CCN(C)CC3)cc(C(F)(F)F)c2)cc1C#Cc1cnc2ccnn2c1,Potency,[1],4110 nM (active)
same,Potency,[2],8.33 µM (active) and 3.66 µM (active)
same,Potency,[4],13200 nM (active)
same,Potency,[5],23500 nM (active)
CC(O)(C#Cc1ccc2c(c1)N(c1nc(N)ncc1Cl)CC2)c1nccs1 (stereo not given),Potency,[3],inactive
same,Potency,[5],7430 nM (active)
NC(=O)c1ncn([C@@H]2O[C@H](CO)[C@@H](O)[C@@H]2O)c1O,Potency,[2],inactive
same,Potency,[4],inactive
same,Potency,[3],inactive
CS(=O)(=O)N1CCc2c(-c3cnc(N)nc3)nc(N3CCOCC3)nc21,Potency,[1],820 nM (active)
same,Potency,[2],1.3 µM (active)
same,Potency,[5],469 nM (active)
CC(C(C)N1CC(=O)NC(=O)C1)N1CC(=O)NC(=O)C1 (stereo not given),Potency,[2],inactive
same,Potency,[3],inactive
same,Potency,[5],inactive
CC(C)C[C@@H](C=O)NC(=O)[C@H](CC(C)C)NC(=O)[C@H](CC(C)C)NC(=O)OCc1ccccc1 (Cbz-Leu-Leu-Leu-aldehyde),Potency,[2],5.26 µM (active)
same,Potency,[3],2340 nM (active)
Cc1cc(-c2nnc3n2CCCCC3)c(C)n1-c1ccccc1,Potency,[2],inactive
same,Potency,[4],inactive
same,Potency,[3],inactive
FC(F)c1nc2ccccc2n1-c1nc(N2CCOCC2)nc(N2CCOCC2)n1,Potency,[2],1.16 µM (active)
same,Potency,[4],1870 nM (active)
O=c1c(O)c(-c2ccc(O)c(O)c2)oc2cc(O)ccc12,Potency,[2],13.2 µM (active)
same,Potency,[4],inactive
same,Potency,[3],inactive
CC(=O)OCC(=O)[C@@]1(O)CC[C@H]2[C@@H]3CCC4=CC(=O)CC[C@]4(C)[C@@H]3C(=O)C[C@@]21C,Potency,[4],inactive
same,Potency,[3],inactive
same,Potency,[5],inactive
CN[C@H](CC(C)C)C(=O)N[C@H]1C(=O)N[C@@H](CC(N)=O)C(=O)N[C@@H]2C(=O)N[C@H]3C(=O)N[C@H](C(=O)N[C@H](C(=O)O)c4cc(O)cc(O)c4-c4cc3ccc4O)[C@H](O)c3ccc(c(Cl)c3)Oc3cc2cc(c3O[C@@H]2O[C@H](CO)[C@@H](O)[C@H](O)[C@@H]2O[C@H]2C[C@](C)(N)[C@H](O)[C@H](C)O2)Oc2ccc(cc2Cl)[C@H]1O,Potency,[2],inactive
same,outcome,[6],inactive
same,outcome,[7],inactive
same,outcome,[8],inactive
same,Potency,[4],inactive
same,outcome,[9],inactive
same,Potency,[3],inactive
